# Screens (PubChem BioAssay)
# Granule exo inh: lytic granule exocytosis inhibition; TALL-104 LAMP-1 surface exposure, flow cytometry; cells stimulated with thapsigargin and PMA; inhibition, % at 10 µM; 360,000 tested, 0.66% active;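 active = inhibition above about 55%, limit read from the data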
# TLR4 MyD88 comp: blocks binding of human TLR4 to MyD88 | O00206+Q99836 | HeLa CL3-4 TLR4/MyD88 BLA complementation, FRET ratio | inhibition, % at 8.4 µM | 200,000 tested, 0.18% active; in the data active = inhibition above about 25%;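 also: 0% = vehicle and 100% = reference inhibitor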
# PRMT1 inh: blocks human protein arginine methyltransferase 1; Q99873; recombinant PRMT1, activity-based probe fluorescence polarization; inhibition, % at 2.79 µM; 370,000 tested, 1.3% active; AID 652257;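 active = inhibition above about 21% made by adding two undisclosed values, limit read from the data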
# ABHD5 PLIN5 PPI: blocks binding of human ABHD5 to perilipin-5; AID 602281; inhibition, % at 4 µM; Split G. princeps luciferase complementation, luminescence, 4 h; Q00G26+Q8WTS1; 360,000 tested, 0.78% active;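 active = inhibition above the mean inhibition across every tested compound plus 3 SD, cut at about 22% in these data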;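 also: 0% = DMSO only wells and the 100% control is not disclosed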
# Target sequence (Q00G26 whole entry, looked up): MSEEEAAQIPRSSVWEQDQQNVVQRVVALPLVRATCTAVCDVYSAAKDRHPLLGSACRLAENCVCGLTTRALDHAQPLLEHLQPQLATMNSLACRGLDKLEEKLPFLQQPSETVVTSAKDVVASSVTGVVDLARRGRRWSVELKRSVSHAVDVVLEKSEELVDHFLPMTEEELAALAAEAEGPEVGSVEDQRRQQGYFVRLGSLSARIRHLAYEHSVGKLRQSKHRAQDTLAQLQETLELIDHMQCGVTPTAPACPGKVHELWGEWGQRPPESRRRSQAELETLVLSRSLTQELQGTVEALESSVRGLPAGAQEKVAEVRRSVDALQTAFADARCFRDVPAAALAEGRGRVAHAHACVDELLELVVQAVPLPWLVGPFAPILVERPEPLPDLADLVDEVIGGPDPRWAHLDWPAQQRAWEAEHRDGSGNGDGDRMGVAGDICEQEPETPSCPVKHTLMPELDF
# Target sequence (Q8WTS1 whole entry, looked up): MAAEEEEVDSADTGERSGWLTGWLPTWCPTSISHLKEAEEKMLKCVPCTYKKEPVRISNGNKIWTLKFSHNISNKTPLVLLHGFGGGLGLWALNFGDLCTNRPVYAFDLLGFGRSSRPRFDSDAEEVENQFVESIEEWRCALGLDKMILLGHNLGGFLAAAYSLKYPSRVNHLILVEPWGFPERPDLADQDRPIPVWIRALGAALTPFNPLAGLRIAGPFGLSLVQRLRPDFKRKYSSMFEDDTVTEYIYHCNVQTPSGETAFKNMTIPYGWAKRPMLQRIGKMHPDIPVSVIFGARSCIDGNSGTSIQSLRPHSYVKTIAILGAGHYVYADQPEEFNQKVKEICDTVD
# NOD2-RIPK2 inh: inhibitors of human NOD2-RIPK2 interaction; O43353; inhibition, % at 4.98 µM; 360,000 tested, 0.38% active; AID 624267; CHO BLA complementation NOD2-RIPK2, CCF4 ratio; in the data active = inhibition above about 21%;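 also: 0% = vehicle only and 100% = reference blocker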
# TLR9-MyD88 block: inhibitors of human TLR9-MyD88 binding | Q9NR96+Q99836 | 340,000 tested, 0.21% active | inhibition, % at 4.98 µM | AID 504734 | CHO BLA complementation TLR9-MyD88, CCF4 FRET ratio;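 active = inhibition above the mean over all tested compounds plus 3 SD, cut at about 21% in these data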;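 also: 0% = DMSO only wells and 100% = clavulanate BLA inhibitor control wells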
# TLR9-MyD88 conf: confirmation of human TLR9-MyD88 binding inhibitors; shares compounds with TLR9-MyD88 block; CHO TLR9/MyD88 BLA complementation, CCF4 FRET ratio; inhibition, % at 4.98 µM; 680 tested, 51% active; AID 540250;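 active = mean inhibition across three repeats above about 21% taken from the earlier screen, limit read from the data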;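 also: blue over green emission ratio reports constitutive TLR9 MyD88 association via BLA complementation; 0% = DMSO vehicle wells and 100% = clavulanate BLA inhibitor wells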
# BLA counter-1: beta-lactamase reporter inhibition, counter-screen artifact; shares compounds with TLR9-MyD88 block; CHO-BLA cells, CCF4 FRET ratio, BLA reporter; inhibition, % at 4.98 µM; 680 tested, 7% active; AID 540251;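 active = mean inhibition above a 50% cutoff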;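 also: counterscreen of TLR9-MyD88 hits on CMV-driven BLA in CHO-K1 cells; 0% = DMSO alone and 100% = clavulanate blocking BLA; higher means less blue over green ratio so more BLA blockade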
# TLR9 CHO cytotox: CHO cell toxicity counter-screen for TLR9-MyD88 inhibitors; shares compounds with TLR9-MyD88 block; TLR9-MyD88 CHO cells cytotoxicity, luminescence; inhibition, % at 4.98 µM; 680 tested, 39% active; in the data active = inhibition above about 11%
# ABHD5-PLIN5 conf: confirmation of human ABHD5-PLIN5 interaction inhibitors. shares compounds with ABHD5 PLIN5 PPI. biochemical ABHD5-PLIN5 interaction, luminescence. inhibition, % at 4 µM. 2,200 tested, 67% active. AID 651612; in the data active = inhibition above about 23%;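 also: 0% = DMSO vehicle wells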
# HNF4 counter: HNF4 split-luciferase signal hit, counter-screen | shares compounds with ABHD5 PLIN5 PPI | 2,200 tested, 77% active | inhibition, % at 4 µM | HNF4 dimerization, luminescence, biochemical;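 active = mean inhibition across replicate wells exceeding the computed hit threshold, cut at about 13% in these data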;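 also: light from luciferase halves that rejoin when HNF4 fusion proteins dimerize; 0% = DMSO only wells and the 100% control is not given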
# NOD2-RIPK2 conf: confirmation of human NOD2-RIPK2 interaction inhibitors | shares compounds with NOD2-RIPK2 inh | CHO cells, NOD2-RIPK2 BLA complementation, CCF4 FRET | 1,200 tested, 70% active | inhibition, % at 4.98 µM;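 active = mean inhibition across replicates above a set limit taken from the earlier primary screen, cut at about 21% in these data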;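 also: 0% = DMSO-only wells and the high end = clavulanate BLA-blocked wells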
# BLA counter-2: counter-screen for NOD2-RIPK2 interaction inhibitors: BLA reporter; shares compounds with NOD2-RIPK2 inh; CHO BLA reporter, CCF4 FRET ratio, counterscreen; inhibition, % at 4.98 µM; 1,200 tested, 57% active;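 active = mean inhibition above the low-control mean inhibition plus three low-control SD, cut at about 11% in these data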;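 also: 0% = DMSO only wells and 100% = clavulanate high control wells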
# * marks the source's active call; other numbers are inactive results; / = not tested or not shown. An excerpt weighted towards active compounds, which were near 2.6% of everything screened.
SMILES,Granule exo inh,TLR4 MyD88 comp,PRMT1 inh,ABHD5 PLIN5 PPI,NOD2-RIPK2 inh,TLR9-MyD88 block,TLR9-MyD88 conf,BLA counter-1,TLR9 CHO cytotox,NOD2-RIPK2 conf,BLA counter-2,others
C=CCSC1=N/C(=C\c2sccc2C)C(=O)S1,0,4,6,-5,-14,0,/,/,/,/,/,
COc1ccc(C[C@@H]2OC3(C=CC(=O)C=C3)O[C@H]2Cc2ccc(OC)cc2)cc1,96*,/,/,100*,92*,39*,44*,33,98*,93*,38*,ABHD5-PLIN5 conf=104*;HNF4 counter=108*
O=[N+]([O-])c1ccc(Nc2ccc3ccccc3c2)nc1,1,25,0,4,37*,24*,19,10,8,21*,25*,
C=C1C(=O)c2sccc2C(c2ccc(OC)c(OC)c2)C1COC(C)=O (configuration not stated),28,/,24*,79*,95*,24*,28*,7,97*,92*,13*,ABHD5-PLIN5 conf=95*;HNF4 counter=108*
COc1ccc(S(=O)(=O)/N=C2/C=CC(=O)C(C)=C2C)cc1,3,-8,/,16,-11,4,/,/,/,/,/,
COC(=O)c1cc2c(c3c4cc(C)ccc4n(S(=O)(=O)c4ccc(OC)cc4)c13)C(=O)N(Cc1ccccc1OC)C2,/,/,2,/,/,/,/,/,/,/,/,
Cc1cc(NC(=O)CCc2ccc(-c3ccccc3)o2)no1,-6,/,11,-1,-7,-10,/,/,/,/,/,
O=C(CCCN1C(=O)/C(=C\c2ccccc2)SC1=S)Nc1ccc(O)cc1C(=O)O,-3,/,6,0,-5,-3,/,/,/,/,/,
Nc1cccc2c1C(=O)N(C(=O)c1cccc(S(=O)(=O)N3CCCC3)c1)C2=O,-5,19,2,3,22*,23*,13,16,-4,28*,35*,
O=C(OCn1ncc(Br)c(Br)c1=O)c1ccccc1Cl,98*,14,/,10,82*,32*,36*,24,100*,/,/,
Cc1cc(C)c2c(=O)n(CC(=O)NCCCN3CCN(c4ccccc4F)CC3)sc2n1,/,7,/,/,/,/,/,/,/,/,/,
CC(c1ccccc1)n1cc(C(=O)N2CCCC2)nn1 (configuration not stated),/,/,0,/,/,/,/,/,/,/,/,
COc1cc2c(cc1OC)[C@@]1(c3ccccc3)CCCC[C@H]1[C@@H]2NC(=O)C(F)(F)F,/,/,7,/,/,/,/,/,/,/,/,
COc1ccc(/C=C/c2cc(C(=O)O)c3ccccc3n2)cc1,0,/,5,1,48*,24*,0,1,14*,14,13*,
CCc1cccc2cc3c(N)c(C(=O)Nc4ccc(S(=O)(=O)N5CCCC5)cc4)sc3nc12,-5,8,20,-9,33*,30*,20,21,29*,42*,51*,
CCCCS(=O)(=O)N1CCCC(C(=O)Oc2ccccc2OC)C1 (configuration not stated),-15,/,0,-1,-9,-2,/,/,/,/,/,
O=C(C1=NN(c2ccccc2)C2C(=O)N(c3ccc(Cl)cc3)C(=O)C12)c1ccccc1 (configuration not stated),-2,15,2,-2,15,30*,25*,24,-1,/,/,
COc1ccc(CC(NC(C)=O)C(=O)NC2CCN(S(=O)(=O)c3ccc(NC(C)=O)cc3)CC2)cc1 (configuration not stated),-12,/,-2,10,-11,-6,/,/,/,/,/,
O=C(NCCCCNCCCNC(=O)c1ccccc1)c1ccccc1,-2,/,3,-14,-11,0,/,/,/,/,/,
CCOC(=O)C1CCN(S(=O)(=O)c2c(Cl)ccc3nonc23)CC1,7,/,6,15,82*,43*,39*,19,81*,78*,15*,
O=C1C=CC2(O[C@H](c3ccccc3)[C@@H](c3ccccc3)O2)[C@H](Sc2ccccc2O)C1,102*,/,96*,94*,92*,40*,38*,23,100*,91*,40*,
CCOc1cc(C2NN=C(c3ccc(C)cc3)S2)ccc1O (configuration not stated),5,6,3,-4,15,21*,11,10,10,/,/,
O=c1c(Cl)c(Cl)cnn1-c1ccccc1,-2,24,6,10,23*,24*,21*,13,98*,35*,9,
COc1ccc(C2C=C(c3ccccc3)Nc3ncnn32)cc1 (configuration not stated),-2,14,5,-2,46*,39*,4,8,-1,-3,-4,
O=Nc1c(O)n(Cc2ccc(Cl)c(Cl)c2)c2ccccc12,4,7,1,-15,34*,28*,11,11,17*,56*,42*,
SMILES,Granule exo inh,TLR4 MyD88 comp,PRMT1 inh,ABHD5 PLIN5 PPI,NOD2-RIPK2 inh,TLR9-MyD88 block,TLR9-MyD88 conf,BLA counter-1,TLR9 CHO cytotox,NOD2-RIPK2 conf,BLA counter-2,others
CCS(=O)(=O)c1ncc(Cl)c(C(=O)Nc2ccc(C)cc2)n1,-21,/,3,48*,61*,45*,42*,36,95*,65*,38*,ABHD5-PLIN5 conf=72*;HNF4 counter=78*
CCCCCCSc1cccc(-c2nc3ccc(Cl)cn3c2NCCCC)c1,0,/,0,-9,1,4,/,/,/,/,/,
COc1ccc(C(CNC(=O)CCNC(=O)c2ccccc2OC)N2CCCC2)cc1 (configuration not stated),2,/,-2,-11,-9,0,/,/,/,/,/,
CC(=O)c1c(N2CCCC2)nc(=S)n(-c2ccccc2)c1C,3,-6,14,-9,7,1,/,/,/,/,/,
CCC/C=C1/CCCOC(C(=O)NCc2ccccn2)(C(F)(F)F)C1 (configuration not stated),9,/,1,-10,4,-5,/,/,/,/,/,
COC1C=CC=C(C)C(=O)NC2=CC(=O)C(N)=C(CC(C)CC(OC)C(O)C(C)C=C(C)C1OC(N)=O)C2=O (configuration not stated),-9,/,-2,-12,13,24*,2,-4,85*,/,/,
O=C1C2C3C=CC(C3)C2C(=O)N1c1ccccc1 (configuration not stated),0,-4,-3,-1,2,1,/,/,/,/,/,
CC(C)C[C@H](NC(=O)/C=C/[C@H]1O[C@@H](n2ccc(=O)[nH]c2=O)[C@H](O)[C@@H]1O)C(=O)O,-3,/,1,4,2,/,/,/,/,/,/,
